Source: PubChem BioAssay
NPSR antag: antagonists of human neuropeptide S receptor cAMP signaling. AID 1461. actives 1% (n = 220,000). Q6W5P4. CHO-NPSR cells, cAMP TR-FRET, antagonist mode. Potency, µM (titrated, usually from 38.3 µM), hits mostly inhibitors; further: nearly all actives have a fitted effect of over 50% in size
Target sequence (Q6W5P4 whole entry, looked up): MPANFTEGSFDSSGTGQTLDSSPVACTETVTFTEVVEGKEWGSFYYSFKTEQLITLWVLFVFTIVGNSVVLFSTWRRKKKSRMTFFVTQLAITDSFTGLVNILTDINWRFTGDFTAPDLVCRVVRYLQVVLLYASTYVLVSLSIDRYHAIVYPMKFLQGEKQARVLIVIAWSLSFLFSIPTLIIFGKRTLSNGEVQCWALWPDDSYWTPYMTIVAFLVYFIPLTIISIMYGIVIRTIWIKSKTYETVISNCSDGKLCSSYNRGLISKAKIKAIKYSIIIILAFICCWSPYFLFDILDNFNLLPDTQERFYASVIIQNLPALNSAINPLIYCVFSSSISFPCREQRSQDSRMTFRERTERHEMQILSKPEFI
IMPase Li cell: cell-permeable IMPase inhibitors with lithium potentiation. CHO-M1 cells, IP1 TR-FRET (IP-One), carbachol + lithium. Potency, µM (titrated, usually from 59.4 µM), hits mostly inhibitors. actives 0.35% (n = 210,000);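 further: IP1 builds up when IMPase is blocked and the TR-FRET signal falls; nearly all actives have a fitted effect of over 50% in size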
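CHO cells stably expressing M1 receptor (2000/well, cultured 16–30 h) treated 30 min at 37C with compound plus low lithium. Cytosolic IP1 by TR-FRET (665/620 ratio and 620 channel) after 10 min lysis; AC50 by Hill fit.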
IMPase cell inh: cell-permeable inhibitors of inositol monophosphatase (IMPase). P97697. CHO-M1 cells, IP1 accumulation, HTRF TR-FRET ratio. inhibition (IP1 accumulation), % at 46.1 µM. 120,000 tested, under 10 active. AID 901; active means well fitted curve in the direction sought with a large enough effect in the signal ratio, not every such curve was filed as active; inconclusive means small, poorly fitted or top-dose-only effect, or a change in a side signal; inactive means no such curve, though single readings can be large or run the other way; the % refers to the signal ratio;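 further: cells stimulated with carbachol in lithium chloride buffer; higher means more IMPase inhibition seen as more IP1 and lower FRET ratio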
Target sequence (P97697 whole entry, looked up): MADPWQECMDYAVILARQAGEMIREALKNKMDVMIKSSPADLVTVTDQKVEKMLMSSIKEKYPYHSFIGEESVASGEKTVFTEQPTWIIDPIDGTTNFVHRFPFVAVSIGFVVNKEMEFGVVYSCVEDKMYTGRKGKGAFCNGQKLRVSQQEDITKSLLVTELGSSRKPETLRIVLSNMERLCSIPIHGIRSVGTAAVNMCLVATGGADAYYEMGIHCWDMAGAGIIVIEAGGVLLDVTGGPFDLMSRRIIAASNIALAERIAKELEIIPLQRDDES
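The IP-One HTRF competitive assay in carbachol-stimulated CHO-M1 cells quantifies cellular IP1. Compounds spanned up to 46 uM final, and activity is expressed as AC50 from concentration-response fits of the ratio and donor data.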
HPGD inh: HPGD (human) dehydrogenase inhibition | P15428 | purified HPGD, NADH fluorescence kinetic, PGE2 substrate | actives 4.3% (n = 150,000) | AID 894 | Potency, µM, most hits filed as inhibitors; active means well fitted inhibition curve with a large enough effect, not every such curve was filed as active; inconclusive means small, poorly fitted or top-dose-only effect, or another doubt; inactive means no such curve, though single readings can be large or run the other way
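20 nM HPGD preincubated 15 min at room temperature with compound in 50 mM Tris-HCl pH 8, 0.01% Tween 20. Started with 1 mM NAD+ and 30 uM prostaglandin E2; NADH fluorescence (360/450 nm) read 5 times over 30-s intervals, last minus first.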
ALDH1A1 block: inhibitors of human aldehyde dehydrogenase 1A1. Purified ALDH1A1, NADH fluorescence, propionaldehyde substrate. Potency, µM (titrated, usually from 75.3 µM), usual class: inhibitors. actives 7.3% (n = 220,000); active means well fitted inhibition curve with a large enough effect, not every such curve was filed as active; inconclusive means small, poorly fitted or top-dose-only effect, or another doubt; inactive means no such curve, though single readings can be large or run the other way
PNC assembly inh: inhibitors of perinucleolar compartment assembly; PC3M PTB-GFP, PNC prevalence imaging, 16 h; stronger effect = lower value; activity change (PNC), negative = inhibition, % at 10 µM; AID 2417; actives 3.1% (n = 140,000);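 active means readout at or below -70, meaning at least 70% loss of cells showing the perinucleolar compartment, a nuclear body marking cancer cells; inconclusive means readout between -30 and a set limit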
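PC3M cells stably expressing PTB-GFP, 750–1000 cells/well, treated 16 h at 37 °C with compound (23 nl of library stock), in duplicate. After paraformaldehyde fixation and Hoechst stain, imaged at 20x; PNC prevalence scored by image analysis.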
A number is an active result; 0 = inactive; ? = inconclusive; - = no result given; [ ] = remark or other dose. This is a sample that favours compounds with a hit; in the whole collection about 11% have one here. Unless noted, the call rests on the fitted dose curve; in most records, active means well fitted curve in the direction sought with a large enough effect; inconclusive means small, poorly fitted or top-dose-only effect, or another doubt; inactive means no such curve, though single readings can be large; an effect the other way counts as inactive or inconclusive.

SMILES	NPSR antag	IMPase Li cell	IMPase cell inh	HPGD inh	ALDH1A1 block	PNC assembly inh
Cc1cccc(C(=O)NC(=S)N2CCN(C(=S)NC(=O)c3cccc(C)c3)CC2)c1	0	0	-	0	0	0
CC(=O)c1cccc(NS(=O)(=O)N(C)C)c1	0	0	0	0	0	0
O=C(O)CCC(=O)c1ccc2c(c1)OCCO2	0	0	0	0	0	0
Cc1nn(C)c(C(=O)N2CCc3ccccc32)c1Cl	0	0	0	0	0	0
CCn1c(SCC(=O)OC)nnc1-c1ccc(C)cc1	0	-	-	-	-	-
O=C(CCC(=O)c1cccs1)c1cccs1	0	0	0[0.369 µM]	0	28µM	0
COc1ccc(N2C(=O)CC(N3CCN(c4ccc(S(=O)(=O)N5CCCC5)cc4)CC3)C2=O)cc1 (stereo not drawn)	0	0	0	0	22µM	0
[O-]/[N+](=C/c1ccc(F)cc1)c1ccccc1	0	0	0	0	?	0
Cc1cc(C(=O)NC(=S)Nc2ccccc2N2CCCC2)ccc1[N+](=O)[O-]	0	0	0	0	?	0
CCNC(=S)NNC(=O)c1cccnc1	0	0	0	0	0	0
O=c1c(C/C=C/c2ccccc2)c(O)ccn1CCc1c[nH]c2ccccc12	0	0	-	-	40µM	-
O=S(=O)(c1ccc2c(c1)nc1n2CCC1)N1CCOCC1	0	0	0	0	0	0
Cc1cc2cc3c(cc2nc1SCC(=O)N1c2ccccc2CC1C)OCO3 (stereo not drawn)	?	0	0	0	0	-100.0
c1ccc(Cn2nnnc2C(c2ccccc2)N2CCN(c3nc4ccccc4s3)CC2)cc1 (stereo not drawn)	0	0	0	0	11.2µM	0
CSc1nnnn1-c1ccc(C(=O)O)cc1	0	-	0	-	0	0
COc1ccc(Cn2nnc3c(=O)[nH]c(C4CCCN(C(=O)c5ccccc5)C4)nc32)cc1 (stereo not drawn)	0	0	0	13µM	0	0
Cc1cc(C)cc(NCC(=O)Nc2c(C)cccc2C)c1	0	0	0	0	?	-90.1
COc1ccc(N2C(=O)CC(N3CCN(C4CCc5ccccc5C4)CC3)C2=O)cc1 (stereo not drawn)	0	0	0	0	?	-121
COC(=O)c1ccc(CSc2n[nH]c(-c3ccccc3)n2)o1	0	0	-	-	0	-
O=C(c1ccc(Cl)cc1)c1oc2ccccc2c1CS(=O)c1ccc(Cl)cc1 (stereo not drawn)	?	0	0	0	3.98µM	?
c1ccc2c(-n3cnnn3)cccc2c1	0	0	0	0	?	0
Nc1nc(CSc2nnnn2-c2ccccc2)nc(N2CCCc3ccccc32)n1	0	0	0	?	2.8µM	?
S=c1[nH]nc(CSCCOc2ccccc2)o1	0	-	-	-	20µM	-
COc1ccc(CCn2c(C)c(C(C)=O)c(C(C)=O)c2C)cc1OC	0	0	-	-	0	-
Oc1ccc(CNc2ccccc2F)c2cccnc12	0	0	0	0	8.9µM	0
SMILES	NPSR antag	IMPase Li cell	IMPase cell inh	HPGD inh	ALDH1A1 block	PNC assembly inh
CN1CCC2(CC1)N=C(c1ccc(F)cc1)C(=S)N2C(=O)c1ccc(C(C)(C)C)cc1	?	-	0	-	18µM	0
COc1ccccc1NS(=O)(=O)c1cccc(C(=O)NNC(=O)C(NC(N)=O)C(C)C)c1 (stereo not drawn)	0	-	-	-	0	-
CC(C)=CCc1c(O)cc2oc(C)cc(=O)c2c1O	-	0	-	4.5µM	0	-
O=C(CN1CCN(S(=O)(=O)c2ccc(Br)cc2)CC1)Nc1ccccc1F	0	0	0	0	28.2µM	0
COc1ccc(S(=O)(=O)N2CCOCC2)cc1NC(=O)Cc1ccccc1Cl	0	0	-	0	0	0
COc1ccccc1NC(=O)N1c2ccc(F)cc2CCC1C (stereo not drawn)	0	0	0	0	22.4µM	0
Cc1ccc(S(=O)(=O)NC(=O)Nn2c(C)nnc2C)cc1	0	0	0	0	0	-80
CCN1/C(=C/C(=O)c2ccco2)Sc2ccccc21	0	0	0	0	25µM	0
CC(=O)Nc1ccc(NC(=O)Nc2cc(C)cc(C)c2)cc1	0	-	-	-	-	-
CN(Cc1ccccc1)C(=O)Cn1nc(C(F)(F)F)c2c1CCC2	0	0	0	0	0	0
Cc1ccc(N2C(=O)[C@@H]3C(c4cccnc4)=NO[C@@H]3C2=O)c(C)c1	0	-	-	-	-	-
Cc1ccccc1NC(=O)c1ccc(NS(=O)(=O)c2cc(C(C)(C)C)cc(C)c2C)cc1	0	0	0	0	2.8µM	?
CC(C)Oc1ccc(/C(O)=C2/C(=O)C(=O)N(CCN3CCOCC3)C2c2ccccc2)cc1 (stereo not drawn)	0	5.01µM	?	0	22.4µM	0
O=C(Oc1cc(Cl)cc(Cl)c1)c1cnc2n(c1=O)CCS2	0	-	-	-	0	-
COC(=O)/C(C#N)=C/c1ccc(OC(=O)c2ccccn2)cc1	0	0	-	?	3.55µM	0
CCC/C=C(\CCC)C(NC(=O)c1ccc(-c2ccccc2)cc1)c1ccc(C(=O)OC)cc1 (stereo not drawn)	-	0	-	0	0	-
CS(=O)(=O)N(CC(=O)Nc1ccc(S(=O)(=O)N2CCCC2)cc1)c1ccccc1	0	0	-	-	0	-
NNC(=O)c1cccc(COc2ccc3c(c2)CCC3)c1	0	0	-	20µM	0	0
O=C(NCC1CCCO1)c1csc2c1CCCCC2 (stereo not drawn)	0	0	0	25.1µM	0	0
O=C1NC(=O)c2cc(NC(=O)C3COc4ccccc4O3)ccc21 (stereo not drawn)	0	0	-	-	?	-
COc1cc(Br)cc(CN2CCN(C/C=C/c3ccccc3)CC2)c1O	0	0	0	0	0	?
O=C(CCl)N=c1sccn1Cc1ccccc1Cl	0[7.67 µM]	-	-	-	-	-
O=C(c1cc(-c2cccnc2)nc2ccc(Br)cc12)N1CCN(c2ncccn2)CC1	?	11µM	0	16µM	0	?
CCCOC(=S)NC(=O)c1sc2ccccc2c1Cl	0	?	0	20µM	5.6µM	?
O=S(=O)(c1ccc(Cl)c(NC(=S)N/N=C/c2ccc(O)cc2)c1)N1CCOCC1	0	0	-	0	10µM	?
SMILES	NPSR antag	IMPase Li cell	IMPase cell inh	HPGD inh	ALDH1A1 block	PNC assembly inh
N#CC(c1ccccc1)c1ccc2c(C(F)(F)F)cc(C(F)(F)F)nc2n1 (stereo not drawn)	?	0	0	0	22µM	0
C=CCn1c(SCC(=O)Nc2ccccc2C)nc2sc(C)c(C)c2c1=O	0	0	0	0	0	0
COc1cc(Cn2c(-c3ccc(O)c(OC)c3)nc3ccccc32)ccc1O	0	-	-	-	-	-
O=c1c2cc(Cl)cc(Cl)c2nc2n1CCC2	0	0	-	-	0	-
Cc1cc([N+](=O)[O-])nn1Cc1ccc(C(=O)N/N=C/c2ccc(F)cc2)cc1	0	-	-	-	-	-
O=C(COc1cccnc1[N+](=O)[O-])N1CCN(S(=O)(=O)c2ccc3ccccc3c2)CC1	0	0	-	0	16µM	?
